# Where “and” joins values, the source holds several entries; their conditions need not be identical. Identical values can stand only once. Calls of active or inactive are those of the source. Unless noted, how the calls were made is not given here.
# Key:
# [1] = liver-stage malaria parasite growth inhibition, primary screen, cell-based, HepG2, luciferase luminescence, HepG2 viability (AID 624349; in the data active means parasite load remaining mostly below about 12%, no sharp cut-off; inactive means mostly above about 10%;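 further: 100% = mean of DMSO negative control wells on the same plate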); conditions: P. berghei liver stage in HepG2, luciferase luminescence, concentration not given here; parasite load remaining: stronger effect = lower value; viability: measured here: HepG2 viability without parasites
# [2] = stimulators of nuclear beta-catenin in C2C12, primary screen, imaging, WNT3A-conditioned medium, mouse C2C12, NPC library (AID 1117326; in the data active means nuclear beta-catenin stimulation mostly above about 4.2%, no sharp cut-off; inactive means mostly below about 10%); conditions: stronger effect = higher value
# [3] = stimulators of insulin release from INS-1E, primary screen, cell-based, 5 mM glucose, NPC library (AID 1117329;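 active means compound raises insulin release from rat beta cells at 5 mM glucose, no numeric limit stated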); conditions: rat INS-1E insulin secretion, at 10 µM, stronger effect = higher value
# [4] = growth inhibition of GSK3B-pretreated HCT116 cells – cell-based, CellTiter-Glo, 0.2 to 20 µM (AID 1117336;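 active means compounds lowering colon cancer cell viability after pretreatment blocking the GSK3B kinase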); conditions: HCT116 viability after GSK3B inhibitor, at 20 µM, stronger effect = higher value
# [5] = inhibition of endothelial tube formation, primary screen, imaging, VEGF stimulated, CD31 staining, tube area, NPC library (AID 1117340;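 active means compound that reduces growth-factor-driven endothelial tube area in a mixed cell culture, no cutoff stated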); conditions: VEGF-stimulated ADSC/ECFC co-culture, at 10 µM, stronger effect = higher value
# [6] = glucagon-like peptide 1 release enhancers, primary assay, NCI-H716 cell line, NPC library (AID 1117341;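 active means compound raises GLP1 secretion from the human gut endocrine cells, with no numeric limit stated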); conditions: NCI-H716 cells, at 10 µM, stronger effect = higher value
# [7] = HCT116 colon cancer cell growth inhibition, primary screen, CellTiter-Glo luminescence, NPC library (AID 1117342;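 active means compounds that lower survival of HCT116 colon cancer cells in the luminescence readout, no numeric limit stated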); conditions: at 20 µM (top of the series)
# [8] = CellTiter-Glo luminescent readout of SW480 viability loss, NPC library primary (AID 1117343;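 active means compounds that lower viability of the colon cancer cells in the luminescence readout, with no numeric limit stated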); conditions: CellTiter-Glo luminescence; at 20 µM (top of the series)
# [9] = decreased DLD-1 cellular survival, CellTiter-Glo luminescent readout, NPC compound collection, primary HTS (AID 1117346;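 active means compounds that lower survival of DLD-1 colon cancer cells in the luminescence readout, no cutoff given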); conditions: DLD-1 viability, CellTiter-Glo luminescence; at 20 µM (top of the series)
# [10] = biological target: 6-phosphogluconate dehydrogenase, decarboxylating (Homo sapiens) (UniProt P52209); experiment: 6PGD enzyme inhibitors, primary screen, biochemical, human, recombinant enzyme, NADPH absorbance (AID 1159550;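 active means at least 20% inhibition of 6-phosphogluconate dehydrogenase activity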); conditions: recombinant 6PGD, NADPH absorbance 341 nm; at 10 µM; stronger effect = higher value
# [11] = differential killing of epithelial or mesenchymal cells, primary screen, imaging, PC-3E GFP, TEM4-18 mCherry, co-culture (AID 1345086;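 active means compounds killing one labelled cell type while sparing the other, by normalised counts and ratio limits, not self-fluorescent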;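 on all read-outs here: cells exposed to compound for 72 h before imaging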;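 on red/green cell ratio (normalised): normalised mesenchymal count divided by normalised epithelial count so high means epithelial killing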); conditions: imaging cell counts, at 1 µM; for red/green cell ratio (normalised): actives lie on both sides
# [12] = test system: Aerobactin synthetase IucA (Klebsiella pneumoniae hvKP1); experiment: Biochemical IucA enzyme inhibition primary screen of the Spectrum library (AID 1346200); conditions: malachite green pyrophosphate, A620, at 8 µM, stronger effect = lower value;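 further: 100% = wells without compound and 0% = wells lacking enzyme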
# [13] = sensitizers of A549 cells to miR-34 induction, primary screen, imaging, A549 dox-inducible miR-34, nuclei and caspase counts (AID 1347080;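 active means compounds whose cell count with miR-34 switched on is under 0.7 times the count with it off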); conditions: A549 miR-34 inducible, Hoechst nuclei count, 48 h
# [14] = survival rescue of mitochondrial mutant cells in low glucose, primary screen, MELAS cybrids, Rieske KO mouse fibroblasts, CellTiter-Glo (AID 1508586;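 active means mean z-score across replicates of 1.96 or higher in either the MELAS or the Rieske mutant cell line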;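 further: z relative to plate mean and SD of compound and empty wells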)
# [15] = biological target: NAD(+) hydrolase SARM1 (Homo sapiens) (UniProt Q6SZW1); experiment: SARM1 TIR NADase inhibitors, cell lysate, NAD-Glo luminescence (AID 1508614;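 active means compound whose remaining NAD level is above about 45 nM, limit read from the data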); conditions: SAM-TIR HEK293T lysate NADase, at 1 µM, stronger effect = higher value
# [16] = biological target: Mitogen-activated protein kinase 7 (Homo sapiens) (UniProt Q13164); experiment: ERK5 transactivation activators in reporter cells, primary screen, cell-based, HTS (AID 1508626;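 active means luciferase signal above three times the same-plate solvent-only control wells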;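 further: luciferase driven by Gal4-ERK5 fusion binding five Gal4 sites before minimal TATA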); conditions: HeLa Gal4-ERK5 transactivation, 18 h, at 5 µM, stronger effect = higher value
# [17] = hESC survival regulators, cell-based (AID 493140); conditions: human embryonic stem cell survival screen; stronger effect = higher value;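 further: cells exposed to compounds for four days before counting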
# [18] = test system: Aerobactin synthetase IucA (Klebsiella pneumoniae, hypervirulent); experiment: IucA enzyme inhibition, biochemical, LOPAC library, absorbance readout (AID 1346212); conditions: IucA enzyme assay, absorbance (OD) readout; stronger effect = lower value;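 tested at 8 µM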;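 further: 100% = no compound wells and 0% = no enzyme wells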
# [19] = viability rescue of complex I mutant cybrids, primary screen, cell-based, galactose medium, ATP luminescence (AID 1645843;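 active means z-score of at least 1.8 in each of two replicates, scored against plate mean and spread of sample wells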;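 further: positive z means more ATP and so rescue of galactose-driven cybrid death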); conditions: complex I mutant cybrid cells, 72 h, stronger effect = higher value
# [20] = measured here: epithelial PC-3E GFP cell survival
# [21] = measured here: mesenchymal TEM4-18 mCherry cell survival
# [22] = measured here: relative caspase fold change +Dox/-Dox
# [23] = measured here: total cells with miR-34 induction, stronger effect = lower value
# [24] = measured here: total cells without miR-34 induction
# [25] = MELAS cybrid survival, CellTiter-Glo 48 h, stronger effect = higher value
# [26] = Rieske KO mouse fibroblast survival, CellTiter-Glo 72 h
# Sequence of NAD(+) hydrolase SARM1 (Homo sapiens) (Q6SZW1 whole entry, looked up, the tested form may be a part): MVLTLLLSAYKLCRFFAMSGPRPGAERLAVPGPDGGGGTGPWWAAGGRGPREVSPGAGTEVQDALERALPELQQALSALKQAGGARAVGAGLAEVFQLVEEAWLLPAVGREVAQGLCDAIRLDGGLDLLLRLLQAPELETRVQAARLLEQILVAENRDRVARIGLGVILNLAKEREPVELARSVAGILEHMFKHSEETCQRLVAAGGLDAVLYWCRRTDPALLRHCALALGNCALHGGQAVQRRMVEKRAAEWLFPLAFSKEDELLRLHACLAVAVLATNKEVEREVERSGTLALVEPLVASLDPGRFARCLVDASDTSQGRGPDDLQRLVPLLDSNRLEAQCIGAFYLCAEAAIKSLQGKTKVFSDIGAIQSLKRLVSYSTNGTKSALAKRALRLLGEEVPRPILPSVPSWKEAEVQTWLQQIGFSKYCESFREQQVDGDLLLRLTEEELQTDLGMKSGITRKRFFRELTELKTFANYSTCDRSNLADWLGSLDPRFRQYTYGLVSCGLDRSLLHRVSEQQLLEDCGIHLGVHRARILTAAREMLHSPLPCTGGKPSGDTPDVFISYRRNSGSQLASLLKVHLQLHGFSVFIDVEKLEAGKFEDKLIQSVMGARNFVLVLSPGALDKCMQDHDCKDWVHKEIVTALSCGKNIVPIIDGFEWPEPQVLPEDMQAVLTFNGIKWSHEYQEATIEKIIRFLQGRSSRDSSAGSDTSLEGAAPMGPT
# Sequence of Mitogen-activated protein kinase 7 (Homo sapiens) (Q13164 whole entry, looked up, the tested form may be a part): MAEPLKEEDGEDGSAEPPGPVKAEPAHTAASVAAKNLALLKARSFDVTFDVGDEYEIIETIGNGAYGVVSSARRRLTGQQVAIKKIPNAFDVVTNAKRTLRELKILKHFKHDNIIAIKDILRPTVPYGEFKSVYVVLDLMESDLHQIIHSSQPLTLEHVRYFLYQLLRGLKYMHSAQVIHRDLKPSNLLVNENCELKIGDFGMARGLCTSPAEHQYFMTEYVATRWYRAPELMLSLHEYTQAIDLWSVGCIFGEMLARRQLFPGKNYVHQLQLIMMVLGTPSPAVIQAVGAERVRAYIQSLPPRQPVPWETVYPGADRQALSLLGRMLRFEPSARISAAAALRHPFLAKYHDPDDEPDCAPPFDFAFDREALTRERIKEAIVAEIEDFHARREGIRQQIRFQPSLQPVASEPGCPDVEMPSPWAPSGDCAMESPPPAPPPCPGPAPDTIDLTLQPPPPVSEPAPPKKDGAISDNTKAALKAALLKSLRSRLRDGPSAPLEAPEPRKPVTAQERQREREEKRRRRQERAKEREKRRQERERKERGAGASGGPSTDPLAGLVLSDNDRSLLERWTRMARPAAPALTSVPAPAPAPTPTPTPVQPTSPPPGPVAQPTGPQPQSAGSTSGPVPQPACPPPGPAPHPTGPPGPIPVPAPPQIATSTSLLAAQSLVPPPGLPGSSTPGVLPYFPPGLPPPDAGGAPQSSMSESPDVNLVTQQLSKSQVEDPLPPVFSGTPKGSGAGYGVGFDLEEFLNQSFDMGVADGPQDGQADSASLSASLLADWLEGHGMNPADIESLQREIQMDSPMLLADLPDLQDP
# Sequence of 6-phosphogluconate dehydrogenase, decarboxylating (Homo sapiens) (P52209 whole entry, looked up): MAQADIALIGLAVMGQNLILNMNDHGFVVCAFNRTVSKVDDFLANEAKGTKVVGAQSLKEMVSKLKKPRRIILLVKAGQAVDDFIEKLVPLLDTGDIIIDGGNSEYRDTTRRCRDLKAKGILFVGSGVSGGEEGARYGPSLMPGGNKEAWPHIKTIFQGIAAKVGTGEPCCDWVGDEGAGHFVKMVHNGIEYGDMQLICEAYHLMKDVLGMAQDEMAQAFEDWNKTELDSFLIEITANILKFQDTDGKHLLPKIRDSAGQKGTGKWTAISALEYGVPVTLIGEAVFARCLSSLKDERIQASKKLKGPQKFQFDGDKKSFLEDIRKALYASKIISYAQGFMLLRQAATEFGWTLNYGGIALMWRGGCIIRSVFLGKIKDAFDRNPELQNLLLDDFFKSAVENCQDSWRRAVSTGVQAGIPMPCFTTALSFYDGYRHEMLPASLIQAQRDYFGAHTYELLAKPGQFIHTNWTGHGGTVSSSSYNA
smiles,measurement,setting,value
c1ccc2c(c1)sc1ccccc12,parasite load remaining,[1],94.3% (inactive) and 69.4% (inactive)
same,viability,[1],70.5% and 91.8%
same,nuclear beta-catenin stimulation,[2]; at 10 µM,0.1% (inactive)
same,nuclear beta-catenin stimulation,"[2]; stimulation, at 2 µM",0.9%
same,insulin secretion stimulation,[3],-1.4% (inactive)
same,viability decrease,[4],-3.95% (inactive)
same,tube area decrease,[5],-9.2% (inactive)
same,GLP1 secretion stimulation,[6],-2.6% (inactive)
same,inhibition of viability,[7],-22.5% (inactive)
same,viability decrease (inhibition),[8],-1.8% (inactive)
same,viability decrease (inhibition),[9],3% (inactive)
same,inhibition,[10],9.3% (inactive)
same,red/green cell ratio (normalised),[11],1.2 (inactive)
same,normalised cell number,[11]; [20],1.12
same,normalised cell number,[11]; [21],1.35
same,activity remaining,[12],113% (inactive)
same,fold change,[13]; stronger effect = lower value,0.934 (inactive) and 0.791 (inactive)
same,fold change,[13]; [22],0.629 and 1.03
same,cell count,[13]; [23],8380 and 10000
same,cell count,[13]; [24],8970 and 12600
same,z-score,[14]; [25],-0.144 (inactive)
same,z-score,[14]; [26],-0.145
same,remaining NAD,[15],10 nM (inactive)
same,luciferase signal,[16],32 AU (inactive)
NCCc1cc(O)c(O)cc1O,parasite load remaining,[1],70% (inactive) and 42.8% (inactive)
same,viability,[1],70% and 87.6%
same,nuclear beta-catenin stimulation,[2]; at 10 µM,2.4% (inactive)
same,nuclear beta-catenin stimulation,"[2]; stimulation, at 2 µM",2.4%
same,insulin secretion stimulation,[3],1.2% (inactive)
same,viability decrease,[4],-22.3% (inactive)
same,tube area decrease,[5],18.6% (inactive)
same,GLP1 secretion stimulation,[6],-8.1% (inactive)
same,inhibition of viability,[7],15.3% (inactive)
same,viability decrease (inhibition),[8],142% (active)
same,viability decrease (inhibition),[9],78.2% (active)
same,inhibition,[10],13% (inactive)
same,red/green cell ratio (normalised),[11],1.14 (inactive)
same,normalised cell number,[11]; [20],1.02
same,normalised cell number,[11]; [21],1.17
same,activity remaining,[12],78.8% (inactive)
same,fold change,[13]; stronger effect = lower value,0.838 (inactive)
same,fold change,[13]; [22],0.786
same,cell count,[13]; [23],10500
same,cell count,[13]; [24],12600
same,remaining NAD,[15],10 nM (inactive)
same,luciferase signal,[16],156 AU (inactive)
Oc1ccc(Cl)cc1,parasite load remaining,[1],99.5% (inactive) and 63.2% (inactive)
same,viability,[1],70.5% and 93.7%
same,nuclear beta-catenin stimulation,[2]; at 10 µM,0.8% (inactive)
same,nuclear beta-catenin stimulation,"[2]; stimulation, at 2 µM",0.5%
same,insulin secretion stimulation,[3],-0.7% (inactive)
same,viability decrease,[4],21.3% (inactive)
same,tube area decrease,[5],12.2% (inactive)
same,GLP1 secretion stimulation,[6],0.3% (inactive)
same,inhibition of viability,[7],17.9% (inactive)
same,viability decrease (inhibition),[8],34.5% (inactive)
same,viability decrease (inhibition),[9],6.1% (inactive)
same,inhibition,[10],15% (inactive)
same,red/green cell ratio (normalised),[11],0.99 (inactive)
same,normalised cell number,[11]; [20],1.1
same,normalised cell number,[11]; [21],1.09
same,activity remaining,[12],115% (inactive)
same,fold change,[13]; stronger effect = lower value,0.923 (inactive)
same,fold change,[13]; [22],1.34
same,cell count,[13]; [23],11600
same,cell count,[13]; [24],12500
same,remaining NAD,[15],10 nM (inactive)
same,luciferase signal,[16],52 AU (inactive)
Cc1ccc(N=CN(C)C=Nc2ccc(C)cc2C)c(C)c1,parasite load remaining,[1],103% (inactive) and 56.6% (inactive)
same,viability,[1],84.4% and 95.1%
same,nuclear beta-catenin stimulation,[2]; at 10 µM,0.6% (inactive)
same,nuclear beta-catenin stimulation,"[2]; stimulation, at 2 µM",2.7%
same,insulin secretion stimulation,[3],1.3% (inactive)
same,viability decrease,[4],15.1% (inactive)
same,tube area decrease,[5],-4.8% (inactive)
same,GLP1 secretion stimulation,[6],-3.1% (inactive)
same,inhibition of viability,[7],2.47% (inactive)
same,viability decrease (inhibition),[8],-61.8% (inactive)
same,viability decrease (inhibition),[9],-5.9% (inactive)
same,inhibition,[10],17.7% (inactive)
same,red/green cell ratio (normalised),[11],1.11 (inactive)
same,normalised cell number,[11]; [20],1.13
same,normalised cell number,[11]; [21],1.26
same,activity remaining,[12],119% (inactive)
same,fold change,[13]; stronger effect = lower value,0.87 (inactive)
same,fold change,[13]; [22],1.15
same,cell count,[13]; [23],11000
same,cell count,[13]; [24],12600
same,remaining NAD,[15],10 nM (inactive)
same,luciferase signal,[16],32 AU (inactive)
COP(=S)(OC)Oc1ccc(SC)c(C)c1,nuclear beta-catenin stimulation,[2]; at 10 µM,1.4% (inactive)
same,nuclear beta-catenin stimulation,"[2]; stimulation, at 2 µM",1.3%
same,insulin secretion stimulation,[3],-2.2% (inactive)
same,viability decrease,[4],16.1% (inactive)
same,tube area decrease,[5],13.4% (inactive)
same,GLP1 secretion stimulation,[6],-0.1% (inactive)
same,inhibition of viability,[7],-20.4% (inactive)
same,viability decrease (inhibition),[8],89.6% (active)
same,viability decrease (inhibition),[9],8.15% (inactive)
same,inhibition,[10],9.75% (inactive)
same,red/green cell ratio (normalised),[11],0.97 (inactive)
same,normalised cell number,[11]; [20],1.03
same,normalised cell number,[11]; [21],1
same,activity remaining,[12],92.7% (inactive)
same,fold change,[13]; stronger effect = lower value,0.917 (inactive)
same,fold change,[13]; [22],0.928
same,cell count,[13]; [23],9260
same,cell count,[13]; [24],10100
C[C@H]1O[C@@H](O[C@H]2[C@@H](O)C[C@H](O[C@H]3[C@@H](O)C[C@H](O[C@H]4CC[C@@]5(C)[C@H](CC[C@@H]6[C@@H]5CC[C@]5(C)[C@@H](C7=CC(=O)OC7)CC[C@]65O)C4)O[C@@H]3C)O[C@@H]2C)C[C@H](O)[C@@H]1O,nuclear beta-catenin stimulation,[2]; at 10 µM,1.3% (inactive)
same,nuclear beta-catenin stimulation,"[2]; stimulation, at 2 µM",1.9%
same,insulin secretion stimulation,[3],0.25% (inactive)
same,viability decrease,[4],84.5% (active)
same,tube area decrease,[5],112% (active)
same,GLP1 secretion stimulation,[6],11.6% (inactive)
same,inhibition of viability,[7],61.8% (active)
same,viability decrease (inhibition),[8],75.8% (active)
same,viability decrease (inhibition),[9],84.5% (active)
same,inhibition,[10],-0.54% (inactive)
same,remaining NAD,[15],10 nM (inactive)
same,luciferase signal,[16],24 AU (inactive)
N[C@@H]1C[C@H]1c1ccccc1,survival,[17],34.7 (inactive)
same,parasite load remaining,[1],105% (inactive)
same,viability,[1],90.9%
same,nuclear beta-catenin stimulation,[2]; at 10 µM,1.6% (inactive)
same,nuclear beta-catenin stimulation,"[2]; stimulation, at 2 µM",2.1%
same,insulin secretion stimulation,[3],0.5% (active)
same,viability decrease,[4],-2.2% (inactive)
same,tube area decrease,[5],-22.1% (inactive)
same,GLP1 secretion stimulation,[6],3.6% (inactive)
same,inhibition of viability,[7],19.4% (inactive)
same,viability decrease (inhibition),[8],10% (inactive)
same,viability decrease (inhibition),[9],-5.6% (inactive)
same,inhibition,[10],-7.3% (inactive) and 0.348% (inactive)
same,remaining activity,[18],95.5% (inactive)
same,fold change,"[13]; stronger effect = lower value, cell number ratio, induced over uninduced",0.966 (inactive)
same,fold change,[13]; [22],1.35
same,cell count,[13]; [23],9350
same,cell count,[13]; [24],9680
same,luciferase signal,[16],36 AU (inactive)
same,z-score,[19],0.32 (inactive)
NC(=O)CN1CCCC1=O,survival,[17],17.8 (inactive)
same,nuclear beta-catenin stimulation,[2]; at 10 µM,-0.1% (inactive)
same,nuclear beta-catenin stimulation,"[2]; stimulation, at 2 µM",1.2%
same,insulin secretion stimulation,[3],0.2% (inactive)
same,viability decrease,[4],-6.65% (inactive)
same,tube area decrease,[5],-16.1% (inactive)
same,GLP1 secretion stimulation,[6],1.9% (inactive)
same,inhibition of viability,[7],-10.5% (inactive)
same,viability decrease (inhibition),[8],10% (inactive)
same,viability decrease (inhibition),[9],0.05% (inactive)
same,inhibition,[10],-18.4% (inactive)
same,red/green cell ratio (normalised),[11],1.04 (inactive)
same,normalised cell number,[11]; [20],0.91
same,normalised cell number,[11]; [21],0.95
same,activity remaining,[12],112% (inactive)
same,remaining activity,[18],110% (inactive)
same,z-score,[14]; [25],0.856 (inactive) and 0.336 (inactive)
same,z-score,[14]; [26],-2.44 and 0.0138
same,remaining NAD,[15],10 nM (inactive)
same,luciferase signal,[16],44 AU (inactive)
same,z-score,[19],0.785 (inactive)

# Reference: PubChem BioAssay
